According to PubChem BioAssay (NCI):
About 83,000 compounds went through this panel and 20% of them were active in at least one assay; those are over-represented in the sample as a whole.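 Each cell line was grown in a 96-well plate and treated with one concentration of compound for 48 hours. Values below 10 were considered active.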 Values without a mark were called inactive. Active and inactive are the calls of the source.

Assays:
Assay in all cases: NCI-60 one-dose screen, 48 h (100 = growth as untreated, 0 = no growth, -100 = all killed)
Conditions in all cases: 10 µM unless noted
DU-145 prostate = tested on: DU-145 prostate
K-562 leukemia = tested on: K-562 leukemia
MALME-3M melanoma = tested on: MALME-3M melanoma
MDA-MB-231 breast = tested on: MDA-MB-231 breast
SF-268 CNS = tested on: SF-268 CNS
SF-295 CNS = tested on: SF-295 CNS
SF-539 CNS = tested on: SF-539 CNS
UACC-257 melanoma = tested on: UACC-257 melanoma
M14 melanoma = tested on: M14 melanoma
HCT-15 colon = tested on: HCT-15 colon
HT29 colon = tested on: HT29 colon
SNB-75 CNS = tested on: SNB-75 CNS
SNB-19 CNS = tested on: SNB-19 CNS
U251 CNS = tested on: U251 CNS
PC-3 prostate = tested on: PC-3 prostate
SK-MEL-5 melanoma = tested on: SK-MEL-5 melanoma
UACC-62 melanoma = tested on: UACC-62 melanoma
LOX IMVI melanoma = tested on: LOX IMVI melanoma
SK-MEL-28 melanoma = tested on: SK-MEL-28 melanoma

SMILES	growth (DU-145 prostate)	growth (K-562 leukemia)	growth (MALME-3M melanoma)	growth (MDA-MB-231 breast)	growth (SF-268 CNS)	growth (SF-295 CNS)	growth (SF-539 CNS)	growth (UACC-257 melanoma)	growth (M14 melanoma)	growth (HCT-15 colon)	growth (HT29 colon)	growth (SNB-75 CNS)	growth (SNB-19 CNS)	growth (U251 CNS)	growth (PC-3 prostate)	growth (SK-MEL-5 melanoma)	growth (UACC-62 melanoma)	growth (LOX IMVI melanoma)	growth (SK-MEL-28 melanoma)
O=C(Nc1ccccc1F)Nc1ccccc1Cl	103%	55.8%	74%	85.8%	91%	81.4%	91%	96.1%	100%	106%	91%	85.7%	97.1%	92.3%	108%	84%	73.2%	93.3%	96.9%
CC1(C)N=C(N)N=C(N)N1c1ccc(F)c(C(F)(F)F)c1	38.5%	16.9%	74.1%	73.5%	23.2%	19.5%	23.2%	25.2%	24%	45.8%	19.3%	59%	44%	47.2%	34.3%	22.8%	24.3%	21.4%	97.8%
NC(CSC(c1ccccc1)(c1ccccc1)c1ccc(F)cc1)C(=O)O (configuration not stated)	-40.3% (active)	-4.92% (active)	30.6%	-18.6% (active)	24.4%	0.119% (active)	-7.79% (active)	-15.2% (active)	-55.4% (active)	35.3%	4.36% (active)	-0.679% (active)	35.3%	31.5%	15.8%	15.2%	35.5%	46.4%	58.8%
Cc1cn(C2CC(F)C(CO)O2)c(=O)[nH]c1=O (configuration not stated)	108%	58.3%	85.1%	98.3%	103%	76.8%	107%	91.8%	89%	107%	98.9%	81.8%	90.1%	96.7%	93.8%	74.4%	81.1%	97.7%	105%
O=C(NC(=S)Nc1ccc(Cl)cc1)c1ccccc1	103%	73.2%	112%	96.3%	114%	85.5%	103%	97%	100%	93.6%	87%	94.9%	105%	96.4%	105%	102%	85.5%	106%	96.2%
CC(NCCC(c1ccccc1)c1ccccc1)c1ccccc1 (configuration not stated)	89.1%	-44% (active)	74.1%	83.8%	89.2%	62.2%	94.7%	64.4%	71.8%	75%	13.1%	87.3%	90.7%	61.1%	48%	85.8%	93.3%	74.6%	75.5%
Cc1cccc(NC(=O)CCc2ccc(N3C(N)=NC(N)=NC3(C)C)cc2)c1	50.9%	23.3%	47.2%	63.4%	33.8%	64.9%	23.9%	28.2%	64.8%	103%	17.1%	60.2%	37%	36.9%	10.5%	26.9%	24.6%	18.7%	69.9%
CCC1CN2C(=N1)c1ccccc1-c1cc(Cl)ccc12 (configuration not stated)	17.4%	2.32% (active)	-4.57% (active)	47.9%	25%	12%	17%	-28.8% (active)	21.7%	18.3%	5.27% (active)	42.6%	26.2%	14.8%	21.6%	-5.14% (active)	3.38% (active)	2.76% (active)	70.7%
